The structures appear in SMILES notation. Inconclusive results are not listed. Where a call stands in place of a potency, no number is given. Active and inactive are the calls of the source. Calls follow the shape of the dose curve; as a rule, active = well fitted inhibition curve with a large enough effect; inconclusive = small, poorly fitted or top-dose-only effect; inactive = no such curve, though single readings can be large or run the other way.
Potency is read from the fitted curve at half-maximal effect.

In the assay the test system is Zika virus NS2B-NS3 protease (unlinked complex). As to the kind of experiment: Primary screen GU Rhodamine qHTS for Zika virus inhibitors: Unlinked NS2B-NS3 protease assay (AID 1347159). Also: nearly all actives have a fitted effect of over 60% in size. Conditions: Recombinant ZIKV NS2B-NS3 protease, Rhodamine110 substrate fluorescence; series mostly up to 107 µM. In a few lines:
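Compounds, tested up to 114 microM, were incubated for 15 minutes with 25 nM unlinked NS2B-NS3 protease at pH 8.0. Cleavage of 1.5 microM Rhodamine110 substrate was then followed by fluorescence for 15 minutes.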
In general terms: In qHTS, concentration-response curves come from the screen itself.
For `CC1=C(/C=C/C(C)=C\C=C\C(C)=C/C(=O)O)C(C)(C)CCC1`, the Potency is 20 µM (active).
For `O=C(O)CC1CCC(c2ccc(-c3ccc4nc(C(=O)NCc5ccc(OC(F)(F)F)cc5)cn4c3)cc2)CC1` (centres undefined), the Potency was 2.51 µM (active).
Under `C[C@@H]1CCN(C(=O)N2CCCC2)C[C@@H]1N(C)c1ncnc2[nH]ccc12` stands “inactive”.
As to `Cc1ccc(C(=O)Nc2noc3ccccc23)cc1`, the Potency entry is “inactive”.
Under `CC(=O)OC1C[C@@]2(C)[C@@H](CC[C@@H](C)[C@]23Cc2c(O)cc4c(c2O3)CNC4=O)C(C)(C)[C@@H]1O` (some centres undefined) stands “inactive”; under `COc1cc2c3c(cc4ccccc4c3c1O)NC2=O`, 22.4 µM (active); under `C=C1C(=O)OC2CC3(C)C(CC12)C(C)=CC(O)C3OC(C)=O` (centres undefined), 25.1 µM (active).
Under `C[C@H](Oc1ccc(S(C)(=O)=O)cc1C(=O)N1CCN(c2ncc(C(F)(F)F)cc2F)CC1)C(F)(F)F` stands “inactive”; under `CC(C)(C)C(=O)CN1C(=O)[C@H](NC(=O)Nc2cccc(C(=O)O)c2)CN(C2CCCCC2)c2ccccc21`, 10 µM (active).
The same measure for `CC(=O)c1c(O)cc(O[C@@H]2O[C@H](CO)[C@@H](O)[C@H](O)[C@H]2O)cc1O`: 31.6 µM (active).
`C[C@H]1CC(=O)Nc2cccc(-c3cnn(C(C)(C)C)c3)c2N1`: the Potency result was “inactive”.
Under `OCC(CO[C@@H]1O[C@H](CO)[C@@H](O)[C@H](O)[C@H]1O)c1ccc2c(c1)OCO2` (some centres undefined) stands “inactive”; under `COc1ccc(N(C)c2nc(C)nc3ccccc23)cc1`, “inactive”.
Under `CC(C)=CCC/C(C)=C/Cc1ccc(O)c(C2OC(=O)c3cc(C(=O)O)cc(O)c32)c1O` (centres undefined) stands 2.24 µM (active); under `CC(C)[C@@H]1C(=O)N(S(C)(=O)=O)[C@@H]2CCN(C(=O)/C=C/CN3CCCCC3)[C@H]21`, “inactive”.
On to `O=C(OC[C@@]1(O)CO[C@@H](O[C@H]2[C@H](Oc3ccc(O)cc3)O[C@H](CO)[C@@H](O)[C@@H]2O)[C@@H]1O)c1ccc(O)cc1`, for which the Potency result was “inactive”.
The same measure for `O=C(C(c1ccccc1)c1ccccc1)N1CCN(CC(O)COc2cccc3ncccc23)CC1` (centres undefined): “inactive”.
On to `COCC1OC(OC(C)(C)C2CCC3(C)C=C(C4CCC5C4(C)CC(O)C4OC(C(C)(C)OC6OC(CO)C(O)C(O)C6NC(C)=O)CCC45C)CCC3O2)C(NC(C)=O)C(O)C1O` (centres undefined), for which the Potency entry was “inactive”.
In the case of `C=C1[C@@H]2CC[C@@H]3[C@@](CCC4C(C(=O)O)(C(=O)O)C[C@@H](O[C@@H]5O[C@H](CO)[C@@H](O)[C@H](O)[C@H]5OC(=O)CC(C)C)C[C@]43C)(C2)[C@H]1O` (some centres undefined), the Potency entry was “inactive”.
Under `CC1CCC23COC(=O)C2=CC(O)CC3C1(C)CCC1=CC(O)OC1=O` (centres undefined) stands 8.91 µM (active); under `C=C1C(=O)OC2C1CCC(=C)C1CC(OC(C)=O)C(=C)C12` (centres undefined), 31.6 µM (active); under `COc1cc(O)cc(C)c1C(=O)O[C@@H]1[C@H](O)[C@@H](CO)O[C@H]1n1ccc(=O)[nH]c1=O`, “inactive”.
Take `Cc1[nH]c2ccccc2c1C1=C(NCCc2ccc(F)cc2)C(=O)N(C)C1=O`: the Potency entry is “inactive”.
The same measure for `C[C@@H]1O[C@@H](O[C@H]2[C@H](O)[C@@H](O)[C@H](O[C@H]3[C@H](O[C@H]4CC[C@@]5(C)C(=CC[C@@H]6C5CC[C@]5(C)[C@@H]7[C@H](C[C@@H]65)O[C@]5(CC[C@@](C)(CO[C@@H]6O[C@H](CO)[C@@H](O)[C@H](O)[C@H]6O)O5)[C@H]7C)C4)O[C@H](CO)[C@@H](O)[C@@H]3O)O[C@@H]2CO)[C@H](O)[C@H](O)[C@H]1O` (some centres undefined): “inactive”; for `C=C1[C@H](OC(C)=O)[C@H]2[C@@H](OC(C)=O)[C@](C)(OC(C)=O)C[C@]2(OC(C)=O)C(=O)[C@H](C)/C=C/C(C)(C)C(=O)[C@H](OC(=O)C(C)CC)[C@H]1OC(C)=O` (some centres undefined): “inactive”.
The same measure for `COc1ccc(-n2[nH]c(=O)c3[nH]c4cc(Cl)ccc4c(=O)c3c2=O)c(C)c1`: 56.2 µM (active).
Take `COC1C(=O)CCC2(CO2)C1(O)C1(C)OC1CC=C(C)C` (centres undefined): the Potency is 44.7 µM (active).
The same measure for `Cc1cn(C2C=CC(CO)O2)c(=O)[nH]c1=O` (centres undefined): “inactive”; for `COc1c2c(c(C)c3c1C(=O)OC3)O[C@@]1(C)CCC3(C(C)(C)O)OC(=O)CC[C@]3(C)[C@H]1C2` (some centres undefined): “inactive”; for `O=C(O[C@H]1[C@@H]2C[C@@H]3OC[C@](O)([C@@H]1Cl)[C@H]2C(O[C@@H]1O[C@H](CO)[C@@H](O)[C@H](O)[C@H]1O)O3)c1ccc(O)c(O)c1` (some centres undefined): “inactive”.
As for `CC(C)C(N)C(=O)OCCOCn1cnc2c(=O)[nH]c(N)nc21` (centres undefined), the Potency entry was “inactive”.
The same measure for `COc1ccc(N2CCOCC2)c2sc(NC(=O)N3CCC(C)(O)CC3)nc12`: “inactive”.
The same measure for `CC1(C)C=CN2C(=O)C3=CCCN3C(=O)[C@@H]2C[C@@]12Nc1ccccc1C2=O`: “inactive”.
Under `COc1ccc(C(=O)Nc2ncc(-c3ccc(C(=O)O)cc3)s2)cc1` stands 28.2 µM (active).
On to `C[C@@]12C[C@]3(O)O[C@H](O1)[C@]1(COC(=O)c4ccccc4)[C@H]3C[C@@]12O[C@@H]1O[C@H](CO)[C@@H](O)[C@H](O)[C@H]1O`, for which the Potency entry is “inactive”.
For `C/C1=C\CCC(C)CCO[C@@H]2O[C@H](CO[C@@H]3OC[C@H](O)[C@H](O)[C@H]3OC1=O)[C@@H](O)[C@H](O)[C@H]2O` (some centres undefined), the Potency was 31.6 µM (active).
Under `C=C(C)C1CCC2(C(=O)O)CCC3(C(=O)O)C(CCC4C5(C)CCC(O)C(C)(C(=O)O)C5CCC43C)C12` (centres undefined) stands “inactive”.
For `CC(C)CCC1(O)C(=O)C(C)(C)C(O[C@@H]2O[C@H](CO)[C@@H](O)[C@H](O)[C@H]2O)C(C)(C)C1O` (some centres undefined), the Potency is 35.5 µM (active).
With `C=C1C(=O)OC2CC(C)=C(C(C)CCCO)C(O)C12` (centres undefined), the Potency is 20 µM (active).

These data come from PubChem BioAssay (NCATS).
